Results: PubChem BioAssay (NCI)
About 79,000 compounds went through this panel and 15% of them were active in at least one assay; those are over-represented in the sample as a whole. Cut-off read from the data, not from the text of the source: active = growth inhibition above about 70%; inactive = the rest.

Assays:
[1] = NCI Yeast Anticancer Drug Screen. Data for the rad50 strain (AID 155);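 note: 0% = growth of vehicle-only cultures of the same strain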; settings: S. cerevisiae rad50 strain growth inhibition; at 50.0 µM; active compounds read high
In short: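 Vehicle-treated cultures provide the reference for the growth inhibition reported for compound-exposed, repair-deficient yeast.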

[2] = NCI Yeast Anticancer Drug Screen. Data for the mec2-1 strain (AID 157); settings: S. cerevisiae mec2-1 strain, at 50.0 µM, active compounds read high
In short: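 Vehicle-treated cultures served as reference for growth inhibition of compound-exposed mec2-1 yeast.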

[3] = NCI Yeast Anticancer Drug Screen. Data for the sgs1 mgt1 strain (AID 161);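 note: 0% = growth of cultures given vehicle only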; settings: S. cerevisiae sgs1 mgt1 strain, at 50.0 µM, active compounds read high
In short: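 Mutant yeast exposed to compound; growth scored against vehicle-only wells.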

[4] = NCI Yeast Anticancer Drug Screen. Data for the cln2 rad14 strain (AID 165);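 note: 0% = growth equal to vehicle treated cultures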; settings: S. cerevisiae cln2 rad14 strain, at 50.0 µM, active compounds read high
In short: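 Each compound was tested on cln2 rad14 yeast. Inhibition of growth was calculated against vehicle-exposed controls.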

[5] = NCI Yeast Anticancer Drug Screen. Data for the bub3 strain (AID 167); settings: S. cerevisiae bub3 mutant strain, at 50.0 µM, active compounds read high
In short: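 Mutant yeast screening strain plus compound; vehicle-treated cultures serve as the 0% inhibition reference.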

[6] = NCI Yeast Anticancer Drug Screen. Data for the mlh1 rad18 strain (AID 175); settings: S. cerevisiae mlh1 rad18 strain growth inhibition; at 50.0 µM; active compounds read high
In short: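 Vehicle-treated cultures served as the reference for growth inhibition in a yeast strain carrying DNA damage repair alterations exposed to each compound.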

Measured: growth inhibition

CC1CC(C)(C)OC(c2ccc(Cl)cc2)O1 (stereo not drawn)
inactive: [1] 9.35% | [2] -5.85% | [3] -9.6% | [4] -52.5% | [5] -12.4% | [6] -9.1%

O=C(O)C1C2CCC(O2)C1C(=O)NCc1cccnc1 (stereo not drawn)
inactive: [1] 23.1% | [2] -3.8% | [3] -11.7% | [4] -9.9% | [5] -11% | [6] 2.85%

CCOC(=S)SCc1ccc([N+](=O)[O-])cc1
inactive: [1] 69.8% | [2] 18.4% | [3] 27.8% | [4] 18.6% | [5] 43% | [6] 16.9%

CN1CCC2(CC1)C(=O)N(N1CCCCCC1)C(=O)N2c1ccccc1
inactive: [1] 26.2% | [2] 4.85% | [3] -0.95% | [4] 4.5% | [5] 4% | [6] 15.5%

COc1ccccc1NC(=O)N(Cc1ccccc1)C(C)(C)C
inactive: [1] 12.2% | [2] 9.35% | [3] 30.4% | [4] -10.2% | [5] 19.3% | [6] 33.2%

C/C(=N\N=C(/C)c1ccc(Br)s1)c1ccc(Br)s1
inactive: [1] -42.5% | [2] -35% | [3] -23.7% | [4] -18.3% | [5] -12.8% | [6] -28.1%

Cc1ccc(N=C(c2ccccc2)c2ccc([N+](=O)[O-])cc2)cc1
inactive: [1] -16.6% | [2] -7.05% | [3] -21.7% | [4] -26.9% | [5] 21.4% | [6] -11.8%

CC(N)C(=O)NC(C)P(=O)(O)O (stereo not drawn)
inactive: [1] 2.7% | [2] 1.4% | [3] -7.15% | [4] -73% | [5] 9.05% | [6] 8.2%

Cc1cccc(Cc2ccccc2C(=O)c2ccccc2)c1C
inactive: [1] 5.75% | [2] -6.75% | [3] -5.5% | [4] -19.2% | [5] 7.4% | [6] -17.1%

COC(=O)c1c(O)cc(OC)cc1OCc1ccccc1
inactive: [1] 10.7% | [2] -4.4% | [3] -4.8% | [4] 27.6% | [5] 31.4% | [6] 2.95%

C/C(O)=C(/C=N/C(N)=S)C(N)=O
inactive: [1] -3.05% | [2] 14.2% | [3] 7.1% | [4] 22% | [5] 10.2% | [6] 15.5%

N#CC(NC12CC3CC(CC(C3)C1)C2)c1ccccc1C(F)(F)F (stereo not drawn)
inactive: [1] -18.6% | [2] 7.3% | [3] -30.9% | [4] 10.4% | [5] -30.1% | [6] -12.9%

CCOC(=O)c1c(NC2=NCCC2)n[nH]c1N
inactive: [1] 7.05% | [2] 14.8% | [3] 15% | [4] 14.7% | [5] -18.6% | [6] 5.9%

O=C(CCCCCCCCC(=O)NCC1(c2ccccc2)CCNCC1)NCC1(c2ccccc2)CCNCC1
inactive: [1] -27.5% | [2] -23.6% | [3] -15.2% | [4] -3.25% | [5] -23.9% | [6] -11.2%

CC(=O)C1=C(C)NC2C=CC=CN12 (stereo not drawn)
inactive: [1] 3.95% | [2] -6.9% | [3] 15.5% | [4] 17.9% | [5] 7.3% | [6] 12.9%

Cc1ccc(NC(=S)N(C)C)cc1
inactive: [1] 14.5% | [2] 15.9% | [3] -10.6% | [4] -71.8% | [5] 22.4% | [6] -23.9%

Cc1cccc(N=C2NC(=O)C(CC(=O)Nc3ccc(Cl)cc3C)S2)c1 (stereo not drawn)
inactive: [1] 0.05% | [2] -1.9% | [3] 1.95% | [4] 3.55% | [5] 8.15% | [6] 3%

CCCNC(=S)NN1C2CSC1CS2
inactive: [1] 3.15% | [2] 14.9% | [3] -1.35% | [4] -33.2% | [5] -23.9% | [6] -0.4%

CCOC(=O)COc1ccc2c(C)cc(=O)oc2c1[N+](=O)[O-]
inactive: [1] 11.4% | [2] -6.85% | [3] 2.1% | [4] 6.95% | [5] 6.6% | [6] 35.5%

O=C(c1ccc(OC(=O)c2ccccc2O)cc1)c1ccc(OC(=O)c2ccccc2O)cc1
inactive: [1] 27.6% | [2] 6.75% | [3] 29.3% | [4] -100% | [5] 8.3% | [6] 15.9%

CCCNC1=C(C(=O)OCC)C(=O)CO1
inactive: [1] -12.4% | [2] -20.7% | [3] 3.55% | [4] 15.6% | [5] -2.4% | [6] 0.1%

O=C(O)/C=C(/Oc1ccccc1)c1ccccc1
inactive: [1] -12.3% | [2] -7.7% | [3] -7.95% | [4] -8.7% | [5] -19.8% | [6] -3.55%

NCCCC(=O)NCCCCCCCCCCNC(=O)CCCN
inactive: [1] 29.3% | [2] 18% | [3] 19% | [4] 15.6% | [5] -4.45% | [6] 24.4%

COc1cc(-c2cc(CCC(=O)Nc3ccccc3[N+](=O)[O-])n(-c3ccc([N+](=O)[O-])cc3[N+](=O)[O-])n2)ccc1O
inactive: [1] -5.2% | [2] -5.5% | [3] -42.7% | [4] 31.8% | [5] -4.65% | [6] -27.7%

CC(=O)C1C(=O)C(=O)N(c2ccccc2C)C1=O (stereo not drawn)
inactive: [1] -25.6% | [2] -20.6% | [3] -13.8% | [4] 9.45% | [5] -24.9% | [6] -25.4%

O=C1C(Cl)(Cl)C(=O)C(Cl)(Cl)C(=O)C1(Cl)Cl
inactive: [1] 20.2% | [2] 24.5% | [3] 47% | [4] 0.4% | [5] 16.3% | [6] 31.7%

CCOC(=O)CSC(=O)NCCCl
inactive: [1] 21.1% | [2] -0.5% | [3] -2.8% | [4] 8.45% | [5] 17.6% | [6] 9.1%

COc1ccc(NC(C)=O)c(C(=O)CCNC(C)=O)c1
inactive: [1] -5.85% | [2] -15.4% | [3] -31.1% | [4] -7.4% | [5] -40% | [6] -23.4%

Cc1ncc(CO)c(Cc2ccc(N(C)C)cc2)c1O
inactive: [1] 3.15% | [2] -2.25% | [3] -5.9% | [4] -2.25% | [5] -58.8% | [6] 1.8%

O=c1[nH]cc(S)c(=O)[nH]1
inactive: [1] 15.8% | [2] -28.4% | [3] -15.4% | [4] -9.35% | [5] -9.7% | [6] -0.35%

CC(C)[C@@H]1CC[C@@H](C)C[C@H]1OC(=O)c1c2n(c3ccccc13)C[C@H]1OC(C)(C)O[C@@H]21
inactive: [1] 5.15% | [2] -6.65% | [3] 7.4% | [4] 22.9% | [5] 15.2% | [6] -46.2%

C=CCOC(=O)Oc1ccc(Cl)cc1Cl
inactive: [1] 9.75% | [2] 0.3% | [3] 3.3% | [4] -10.3% | [5] 21.4% | [6] 18.5%

COc1ccc(C(O)C2c3c(cc4c(c3OC)OCO4)CCN2C)c(CO)c1OC (stereo not drawn)
inactive: [1] 14.4% | [2] 12.8% | [3] 17.6% | [4] 37.5% | [5] 17.9% | [6] 7.45%

Cc1[nH]c2ccccc2c1CC1CC(=O)OC1=O (stereo not drawn)
inactive: [1] -8.35% | [2] -18.6% | [3] 12.5% | [4] 6.3% | [5] -9.15% | [6] -7.15%

CCCCCCCC/C=C\CCCCCCCC(=O)OC
inactive: [1] 33.5% | [2] 43.8% | [3] 49.3% | [4] -32.1% | [5] 44% | [6] 49%

O=C(O)C1C(Br)C(Br)C1C(=O)O (stereo not drawn) (tested in a mixture with another compound)
inactive: [1] 0.25% | [2] -16.6% | [3] -12.2% | [4] -22.2% | [5] -15.3% | [6] -19.3%

O=C(Nc1ccc(C(=O)O)cc1)OCc1ccccc1
inactive: [1] 1.65% | [2] 8.75% | [3] 15.5% | [4] -36% | [5] 2.5% | [6] -7.7%

CC(C)(C)c1ccc(P(=O)(O)C(C)(C)C)cc1
inactive: [1] -9.5% | [2] 5.9% | [3] -15.5% | [4] 35% | [5] 4.15% | [6] 6.95%
